# About 83,000 compounds went through this panel and 20% of them were active in at least one assay; those are over-represented in the sample as a whole.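 Plates (96-well) were seeded with cells, treated with compound at one concentration, and incubated for 48 hours before percent growth was determined.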 Values without a mark were called inactive. Active and inactive are the calls of the source. The calls were made as follows: active = growth percent below 10; inactive = the rest.
# Test system: HL-60(TB) leukemia
# Assay: NCI-60 one-dose screen, 48 h (100 = growth as untreated, 0 = no growth, -100 = all killed)
# Conditions: 10 µM unless noted
row,Compound,growth
1,O=C1/C(=C/c2ccc(F)cc2)Sc2c(Br)cccc21,103%
2,COC(=O)[C@]12CC[C@@H](C)[C@H](C)[C@@H]1C1=CC[C@@H]3[C@@]4(C)C[C@@H](OC(C)=O)[C@H](O)[C@@](C)(CO)[C@@H]4[C@H](O)C[C@@]3(C)[C@]1(C)CC2,-56.6% (active)
3,CC(=O)OC1CC2C(C)(C)CCC[C@]2(C)C2=C1C(O)=C(C(C)C)C(=O)C2=O (stereo partly drawn),3.12% (active)
4,C=CCNC(=S)N/C=C(/C(=O)c1ccccc1)c1ccccc1,101%
5,CN1CCN(c2cnc(C(=O)Nc3cc(F)cc4cccnc34)cn2)CC1,6.72% (active)
6,CCC1(CC)C(OC)NC(Br)=C(C#N)C1(C#N)C(N)=O (stereo not drawn),93.1%
7,CCOC(=O)c1cc(C(=O)c2ccc(O)c(O)c2)n2ccc(-c3ccn4c(C(=O)c5ccc(O)c(O)c5)cc(C(=O)OCC)c4c3)cc12,73.8%
8,N#Cc1cnn2c(-c3ccc(Cl)cc3)nc(NCCc3ccccc3)nc12,85.1%
9,O=C(CN1C(=O)NC2NC(=O)NC21)N/N=C/c1ccc(Cl)cc1Cl (stereo not drawn),99.4%
10,CCOC(=O)c1c2c(n3ccc(NC(=O)CCN4CCCC4)cc13)C(=O)c1ncccc1C2=O,-34.2% (active)
11,NC(=O)SCC(=O)Nc1ccccc1-c1ccccc1,80.3%
12,C[C@@H]1O[C@@H](O[C@@H]2C[C@H](c3ccc4c(c3O)C(=O)C3=C(C4=O)[C@@]4(O)C(=O)C[C@](C)(O)C[C@@]4(O)C=C3)O[C@H](C)[C@H]2O)CC[C@@H]1O[C@H]1C[C@@H](O)[C@H](O)[C@@H](C)O1,99.4%
13,CCOC(=O)c1c(O)cc(-c2ccccc2)cc1-c1sc(N(C)Cc2ccccc2)nc1Cl,100%
14,CC(C)OC(=O)Nc1cc(F)c(F)cc1F,98.6%
15,O=C(NCCN1CCC(O)CC1)c1cc2c(o1)C(=O)c1ccccc1C2=O,-13.9% (active)
16,Cc1cc2nc3c(=O)[nH]c(=O)nc-3n(CC=O)c2cc1C,-55.8% (active)
17,O=C1CC2C=CCN2C=C1NC(=O)C1CCCCC1 (stereo not drawn),101%
18,CN1C2CCC1/C(=C\c1ccc(F)cc1)C(=O)/C2=C/c1ccc(F)cc1,12.1%
19,CS(=O)(=O)Nc1ccc(Nc2c3ccccc3nc3cc(N)ccc23)cc1,5.48% (active)

row,Compound,growth
1,COC(OC)C1(c2ccccc2)NC(=O)NC1=O (stereo not drawn),122%
2,COc1cc(C2C3=C(COC3=O)N(CCO)c3cc4c(cc32)CCC4)cc(OC)c1O (stereo not drawn),-8.61% (active)
3,O=C(NCCN1CCOCC1)c1cncnc1Nc1ccc2c(ccn2Cc2ccccn2)c1,99.7%
4,Cc1[nH]c2ccccc2c1/C=N/Nc1ncnc2sc3c(c12)CCN(CC(=O)OC(C)(C)C)C3,12.5%
5,CCC(=O)C1C(=O)c2ccccc2C1=O,75.3%
6,COc1ccc(-c2[nH]ncc2-c2cc(OC)c(OC)c(OC)c2)cc1,-35.5% (active)
7,C#CCOc1nc(C)cc(C)c1C#N,89.5%
8,CCOC(=O)[C@@H]1CSC(CC)=C(C(=O)O)N1,-17.3% (active)
9,CSc1nc2c(c(=O)[nH]1)C1(C(=O)Nc3ccccc31)c1c(nc(SC)[nH]c1=O)N2,107%
10,Clc1ccc2c(NCCCN3CCN(c4nc(-n5ccnc5)nc5ccccc45)CC3)ccnc2c1,52.7%
11,Cc1c(C(N)=O)sc2nc(C)n(/N=c3\scc(-c4ccccc4)n3Cc3ccccc3)c(=O)c12,-35.8% (active)
12,Cc1ccc(S(=O)(=O)NCN2C(=O)c3ccccc3C2=O)cc1,106%
13,N#C/C(=C\c1ccc(Br)cc1)n1nnc2c(F)cccc21,0.171% (active)
14,CC(=O)N(C)N=Nc1ccc(C)cc1,117%
15,Cl.Fc1c[c-]c(-c2ccccn2)c(F)c1.[Pt].c1ccc([PH+](C[PH+](c2ccccc2)c2ccccc2)c2ccccc2)cc1,-33.7% (active)
16,N#CSCC1CC(O)(c2ccccc2)CC(c2ccc(Cl)cc2)O1 (stereo not drawn),-30.9% (active)
17,CCCCC(=O)N(c1ccc(Nc2c3ccccc3nc3cc([N+](=O)[O-])ccc23)cc1)S(C)(=O)=O,68.3%
18,Cc1ccc(N(CC(=O)Nc2ccc(S(=O)(=O)NC3CCN(C)CC3)cc2)S(=O)(=O)c2ccc(Cl)cc2)cc1,75.7%
19,NCC(=O)NS(=O)(=O)OC[C@H]1O[C@@H](n2cnc3c(N)ncnc32)[C@H](O)[C@@H]1O,-9.28% (active)

# — PubChem BioAssay (NCI)
